# For part of these data: Measured potencies and affinities stand elsewhere.
# Key:
# Design in all cases: scale not given: direction of the effect not stated beside the values
# [1] = biological target: Protein translocase subunit SecA (Escherichia coli (strain K12)) (UniProt P10408); assay: Assay to Identify E. coli SecA ATPase Inhibitors; format: functional; conditions: 30 µM
# [2] = biological target: T1, Ubiquitin-activating enzyme e1, putative (Leishmania donovani (strain BPK282A1)) (UniProt E9BSI1); assay: Leishmania donovani Ubiquitin Activating Enzyme (LdE1); format: functional; conditions: 30 µM
# T1 sequence (whole entry): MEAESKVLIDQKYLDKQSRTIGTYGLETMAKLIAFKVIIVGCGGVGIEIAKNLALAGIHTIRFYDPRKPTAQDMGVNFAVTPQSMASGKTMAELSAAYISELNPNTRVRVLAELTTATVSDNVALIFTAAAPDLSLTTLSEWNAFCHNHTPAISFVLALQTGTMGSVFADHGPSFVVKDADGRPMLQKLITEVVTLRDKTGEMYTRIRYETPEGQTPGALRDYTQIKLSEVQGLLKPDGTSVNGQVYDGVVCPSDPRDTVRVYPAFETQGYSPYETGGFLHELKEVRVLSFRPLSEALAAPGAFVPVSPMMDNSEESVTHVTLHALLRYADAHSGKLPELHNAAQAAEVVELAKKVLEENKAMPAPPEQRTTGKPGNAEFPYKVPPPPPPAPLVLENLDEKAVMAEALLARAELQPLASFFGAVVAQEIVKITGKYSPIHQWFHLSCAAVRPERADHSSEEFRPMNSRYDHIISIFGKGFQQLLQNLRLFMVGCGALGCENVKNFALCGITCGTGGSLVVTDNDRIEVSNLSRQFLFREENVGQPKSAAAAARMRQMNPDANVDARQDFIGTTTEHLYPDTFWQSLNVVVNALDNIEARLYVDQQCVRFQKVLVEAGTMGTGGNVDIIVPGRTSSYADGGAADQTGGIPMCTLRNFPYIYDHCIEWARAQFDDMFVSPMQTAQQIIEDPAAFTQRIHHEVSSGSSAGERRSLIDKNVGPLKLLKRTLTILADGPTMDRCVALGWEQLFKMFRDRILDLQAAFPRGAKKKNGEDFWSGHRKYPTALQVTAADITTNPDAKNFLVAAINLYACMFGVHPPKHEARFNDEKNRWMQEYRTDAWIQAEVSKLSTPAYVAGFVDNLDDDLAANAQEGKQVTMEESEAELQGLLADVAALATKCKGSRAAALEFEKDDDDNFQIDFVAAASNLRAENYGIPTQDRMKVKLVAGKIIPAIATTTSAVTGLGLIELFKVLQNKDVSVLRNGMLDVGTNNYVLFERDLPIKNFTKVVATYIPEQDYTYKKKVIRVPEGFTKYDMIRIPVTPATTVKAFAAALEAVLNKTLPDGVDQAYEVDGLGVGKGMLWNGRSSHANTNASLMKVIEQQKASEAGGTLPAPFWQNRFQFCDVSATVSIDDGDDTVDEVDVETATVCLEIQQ
# [3] = biological target: Sialic acid-binding Ig-like lectin 9 (Homo sapiens) (UniProt Q9Y336); assay: Hs-Siglec9 ALPHAscreen SOP 20170721; conditions: 10 µM
# Sequence of Sialic acid-binding Ig-like lectin 9 (Homo sapiens) (Q9Y336 whole entry): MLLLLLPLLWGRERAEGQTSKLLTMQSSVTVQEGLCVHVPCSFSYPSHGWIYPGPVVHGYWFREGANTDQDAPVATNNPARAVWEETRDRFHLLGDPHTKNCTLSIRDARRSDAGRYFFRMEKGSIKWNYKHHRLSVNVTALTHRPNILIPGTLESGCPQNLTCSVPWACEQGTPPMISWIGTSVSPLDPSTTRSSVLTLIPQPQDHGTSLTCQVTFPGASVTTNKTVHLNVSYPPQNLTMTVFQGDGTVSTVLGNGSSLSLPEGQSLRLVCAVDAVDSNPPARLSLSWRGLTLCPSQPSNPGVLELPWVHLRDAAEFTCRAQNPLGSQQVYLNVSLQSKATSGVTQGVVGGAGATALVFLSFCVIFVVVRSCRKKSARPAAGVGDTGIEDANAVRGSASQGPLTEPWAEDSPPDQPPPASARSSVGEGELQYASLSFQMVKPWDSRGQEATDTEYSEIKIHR
# Trypanosoma cruzi = assay: Trypanosoma cruzi phosphomannomutase and mannose-1-phosphate guanylyltransferase assay; format: functional; conditions: 10 µM
# [4] = biological target: T2, Arginase-2, mitochondrial (Homo sapiens) (UniProt P78540); assay: in vitro enzyme assay to detect the production of urea directly proportional to the activity of Arginase II; format: functional; conditions: 33.3 µM; note: in the data most compounds retested in dose-response had high values
# T2 sequence (whole entry): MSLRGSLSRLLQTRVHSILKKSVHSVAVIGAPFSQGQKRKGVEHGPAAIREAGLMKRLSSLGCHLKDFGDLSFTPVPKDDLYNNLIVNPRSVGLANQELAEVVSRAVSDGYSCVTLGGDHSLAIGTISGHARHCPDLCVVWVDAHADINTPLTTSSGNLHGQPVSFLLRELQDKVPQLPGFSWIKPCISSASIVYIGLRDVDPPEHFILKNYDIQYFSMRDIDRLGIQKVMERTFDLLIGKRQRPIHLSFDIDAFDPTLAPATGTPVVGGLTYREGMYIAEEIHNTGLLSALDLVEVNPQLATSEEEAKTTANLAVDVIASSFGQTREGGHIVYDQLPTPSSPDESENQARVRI
# [5] = biological target: T3, Proteasome subunit beta (Trypanosoma cruzi) (UniProt O96673); assay: Trypanosoma cruzi proteasome chymotrypsin-like activity (TcProtChymo) assay.; note: in the data most compounds retested in dose-response had high values; format: functional; conditions: 9.37 µM
# T3 sequence (whole entry): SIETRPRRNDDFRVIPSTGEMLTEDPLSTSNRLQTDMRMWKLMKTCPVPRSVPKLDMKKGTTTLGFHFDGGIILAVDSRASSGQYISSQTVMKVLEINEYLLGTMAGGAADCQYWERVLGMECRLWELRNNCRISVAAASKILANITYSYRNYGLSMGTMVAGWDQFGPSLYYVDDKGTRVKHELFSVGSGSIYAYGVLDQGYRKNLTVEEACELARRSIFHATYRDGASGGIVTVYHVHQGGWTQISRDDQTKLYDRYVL
# Homo sapiens = organism: Homo sapiens; assay: To identify inhibition of the IFN signalling (Jak-Stat) pathway via expression of an eGFP reporter gene under the control of an IFN-stimulated response element (ISRE) containing MxA promoter.; format: functional; conditions: 30 µM
# [6] = biological target: T4, Tyrosyl-tRNA synthetase, putative (Trypanosoma cruzi (strain CL Brener)) (UniProt Q4DSP6); assay: Trypanosoma cruzi tyrosyl tRNA synthetase (TcYRS) _High Tyrosine SOP; format: functional; conditions: 30 µM; note: in the data most compounds retested in dose-response had high values
# T4 sequence (whole entry): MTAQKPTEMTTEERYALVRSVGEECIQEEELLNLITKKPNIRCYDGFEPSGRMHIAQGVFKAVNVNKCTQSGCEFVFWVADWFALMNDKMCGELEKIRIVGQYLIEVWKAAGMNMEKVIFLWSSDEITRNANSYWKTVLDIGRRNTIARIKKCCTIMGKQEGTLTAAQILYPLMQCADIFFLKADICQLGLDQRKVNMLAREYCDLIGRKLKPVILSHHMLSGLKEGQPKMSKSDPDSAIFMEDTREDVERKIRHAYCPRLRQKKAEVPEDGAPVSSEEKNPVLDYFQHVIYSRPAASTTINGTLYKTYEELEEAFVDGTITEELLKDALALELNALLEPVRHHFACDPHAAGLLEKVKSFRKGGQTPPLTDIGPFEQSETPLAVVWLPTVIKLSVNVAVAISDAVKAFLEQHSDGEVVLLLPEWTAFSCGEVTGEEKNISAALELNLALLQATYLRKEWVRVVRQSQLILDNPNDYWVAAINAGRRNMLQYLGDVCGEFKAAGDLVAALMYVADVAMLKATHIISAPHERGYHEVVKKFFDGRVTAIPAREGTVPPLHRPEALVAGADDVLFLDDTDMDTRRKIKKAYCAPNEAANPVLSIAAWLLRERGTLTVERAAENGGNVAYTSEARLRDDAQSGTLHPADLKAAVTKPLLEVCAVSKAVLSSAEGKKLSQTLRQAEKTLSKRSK
# [7] = biological target: T4, Tyrosyl-tRNA synthetase, putative (Trypanosoma cruzi (strain CL Brener)); assay: Trypanosoma cruzi tyrosyl tRNA synthetase (TcYRS) SOP; format: functional; conditions: 30 µM
# [8] = biological target: Chromo domain-containing protein 1 (Saccharomyces cerevisiae (strain ATCC 204508 / S288c) (Baker's yeast)) (UniProt P32657); assay: ScCHD-1 Enzyme Inhibition Assay; format: functional; conditions: 30 µM; note: in the data most compounds retested in dose-response had high values
# Sequence of Chromo domain-containing protein 1 (Saccharomyces cerevisiae (strain ATCC 204508 / S288c) (Baker's yeast)) (P32657 whole entry, the tested form may be a part): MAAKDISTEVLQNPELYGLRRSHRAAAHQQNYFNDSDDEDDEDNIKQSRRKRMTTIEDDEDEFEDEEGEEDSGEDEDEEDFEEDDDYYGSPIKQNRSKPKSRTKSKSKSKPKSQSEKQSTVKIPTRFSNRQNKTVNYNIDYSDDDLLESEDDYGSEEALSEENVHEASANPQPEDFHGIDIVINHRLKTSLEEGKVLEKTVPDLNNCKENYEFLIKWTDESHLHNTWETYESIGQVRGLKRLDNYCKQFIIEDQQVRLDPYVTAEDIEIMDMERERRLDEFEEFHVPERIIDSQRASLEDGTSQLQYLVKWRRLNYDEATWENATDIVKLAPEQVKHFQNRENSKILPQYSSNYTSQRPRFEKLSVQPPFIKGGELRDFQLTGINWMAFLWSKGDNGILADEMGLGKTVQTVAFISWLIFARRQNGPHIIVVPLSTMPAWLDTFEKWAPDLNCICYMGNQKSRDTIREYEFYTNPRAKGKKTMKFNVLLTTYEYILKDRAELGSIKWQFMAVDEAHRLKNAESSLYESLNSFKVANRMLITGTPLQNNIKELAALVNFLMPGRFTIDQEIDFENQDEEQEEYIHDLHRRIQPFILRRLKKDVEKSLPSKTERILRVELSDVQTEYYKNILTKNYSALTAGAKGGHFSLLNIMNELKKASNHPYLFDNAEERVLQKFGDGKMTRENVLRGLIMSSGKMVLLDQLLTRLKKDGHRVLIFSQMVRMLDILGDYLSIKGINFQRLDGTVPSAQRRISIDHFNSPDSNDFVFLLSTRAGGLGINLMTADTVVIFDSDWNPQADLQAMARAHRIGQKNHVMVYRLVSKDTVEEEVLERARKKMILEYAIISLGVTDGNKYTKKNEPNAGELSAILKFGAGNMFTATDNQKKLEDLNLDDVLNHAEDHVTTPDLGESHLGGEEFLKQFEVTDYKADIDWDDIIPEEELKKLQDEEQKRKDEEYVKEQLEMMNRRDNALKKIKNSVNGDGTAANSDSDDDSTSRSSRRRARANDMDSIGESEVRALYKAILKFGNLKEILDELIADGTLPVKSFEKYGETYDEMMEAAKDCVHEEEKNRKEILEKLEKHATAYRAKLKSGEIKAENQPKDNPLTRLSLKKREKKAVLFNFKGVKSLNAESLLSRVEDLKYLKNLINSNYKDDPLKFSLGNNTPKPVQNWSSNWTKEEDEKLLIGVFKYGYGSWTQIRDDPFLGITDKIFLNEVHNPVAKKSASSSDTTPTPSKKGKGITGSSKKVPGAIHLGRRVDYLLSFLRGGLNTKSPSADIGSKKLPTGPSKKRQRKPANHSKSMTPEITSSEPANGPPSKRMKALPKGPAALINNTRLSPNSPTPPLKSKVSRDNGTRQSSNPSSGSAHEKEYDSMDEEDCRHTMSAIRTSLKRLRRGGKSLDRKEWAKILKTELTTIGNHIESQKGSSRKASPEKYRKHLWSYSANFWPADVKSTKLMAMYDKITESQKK
# Sequence of Protein translocase subunit SecA (Escherichia coli (strain K12)) (P10408 whole entry): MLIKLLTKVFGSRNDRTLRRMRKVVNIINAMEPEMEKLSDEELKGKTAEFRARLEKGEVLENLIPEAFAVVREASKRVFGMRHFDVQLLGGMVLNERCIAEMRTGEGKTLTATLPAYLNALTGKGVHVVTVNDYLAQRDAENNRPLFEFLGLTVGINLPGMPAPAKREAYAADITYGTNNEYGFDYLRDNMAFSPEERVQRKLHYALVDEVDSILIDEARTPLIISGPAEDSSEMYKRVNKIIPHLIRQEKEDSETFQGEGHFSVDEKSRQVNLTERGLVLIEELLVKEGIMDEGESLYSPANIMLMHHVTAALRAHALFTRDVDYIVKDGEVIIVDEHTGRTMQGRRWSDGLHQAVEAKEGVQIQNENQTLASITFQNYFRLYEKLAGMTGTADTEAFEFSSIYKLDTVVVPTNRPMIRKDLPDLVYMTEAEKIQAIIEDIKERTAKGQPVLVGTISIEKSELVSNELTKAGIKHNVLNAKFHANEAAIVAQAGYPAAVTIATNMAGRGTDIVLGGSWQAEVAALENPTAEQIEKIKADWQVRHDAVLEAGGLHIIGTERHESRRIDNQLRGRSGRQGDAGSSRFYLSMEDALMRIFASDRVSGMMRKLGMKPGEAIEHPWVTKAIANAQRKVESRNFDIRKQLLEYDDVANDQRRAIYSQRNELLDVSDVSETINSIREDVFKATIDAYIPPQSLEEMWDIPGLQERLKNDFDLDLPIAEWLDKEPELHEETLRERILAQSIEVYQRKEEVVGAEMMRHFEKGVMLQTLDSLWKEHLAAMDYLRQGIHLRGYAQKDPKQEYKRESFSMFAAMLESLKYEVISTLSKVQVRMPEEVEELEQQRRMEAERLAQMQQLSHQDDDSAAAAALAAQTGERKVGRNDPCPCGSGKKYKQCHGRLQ
Compound,Percent Effect [1],Percent Effect [2],Percent Effect [3],Percent Effect (Trypanosoma cruzi),Percent Effect [4],Percent Effect [5],Percent Effect (Homo sapiens),Percent Effect [6],Percent Effect [7],Percent Effect [8]
c1cnn(CC2CN(Cc3noc(C4CC4)n3)CCO2)c1 (stereo not given),-9.46%,16%,4.59%,1.81%,-3.1%,10.8%,7.98%,3.68%,7.69%,-6.72%
CC(C)CCCNC(=O)Nc1ccc(F)c(C(N)=O)c1,-0.324%,23.4%,0.112%,2.61%,-6.76%,12.3%,14.9%,6.86%,30.6%,-10.9%
COCCc1noc(CN2CCCC2c2c(C)nn(C)c2C)n1 (stereo not given),-3.14%,0%,5.73%,5.22%,-0.887%,3.14%,-16.4%,1.58%,2.56%,-6.66%
NC(=O)CC1CCN(C(=O)NCc2ccccc2-n2cccn2)CC1,-5.04%,21.3%,5.25%,-0.602%,-1.77%,9.41%,15%,7.89%,15.4%,-10.3%
COCC(=O)N1CCC(c2cc(C(F)(F)F)n3ccnc3n2)CC1,-4.74%,17.3%,7.36%,3.75%,0.885%,9.85%,5.45%,3.17%,15%,-24.5%
COc1cc(C)nc(N2CCN(C(=O)CNC(C)(C)C)CC2)n1,-1.19%,5.13%,-1.55%,-1.22%,4.51%,-3.67%,19.9%,0.478%,8.43%,-2.39%
Cc1ccc(NC(=O)C2CSCN2C(=O)c2cnccn2)c(C)c1 (stereo not given),-4.93%,7.69%,-2.1%,-4.6%,6.15%,1.11%,26.2%,3.35%,10.8%,-1.89%
O=C(C1CCOCC1)N1CC[C@H]2C[C@@H](c3ccncn3)O[C@@H]2C1,-7.3%,3.9%,2.39%,5.55%,-6.48%,13.7%,-13.3%,3.68%,15.4%,25.1%
O=C(CN1CCCC(Cn2cncn2)C1)NCCOc1ccccc1 (stereo not given),3.17%,-2.67%,2.29%,-1.41%,5.32%,4.67%,6.94%,0.526%,0%,-6.78%
CC(C)NC(=O)N1CCC2(C1)CN(c1ccsc1)C(=O)CN2C (stereo not given),-2.47%,9.09%,-13.1%,-3.41%,5.26%,20.6%,-8.36%,6.84%,10.3%,10.4%
CCOC(=O)CN1CCC2(CC1)CC(=O)c1ccc(OC)cc1O2,-2.51%,27.3%,8.34%,4.13%,-4.11%,19.1%,7.83%,1.93%,15%,-11%
CCc1nc(C2CCCN2C(=O)c2nccnc2N)no1 (stereo not given),-2.75%,-5.13%,-2.27%,8.92%,0.82%,-4.69%,-2.29%,-2.39%,6.02%,-1.91%

# From ChEMBL document CHEMBL3988442, “University of Dundee, Small-Polar-MMV Screening Library” (2021)
